# According to PMC11062922 (Nature Chemical Biology, 2023):
# Read-outs that look alike come from different tables or passages of the source.
# How the values were obtained:
# [1] = system: PDGFRB; conditions: read-out: apparent Kd; compound concentrations:100 nM and 1000 nM (sheet 'Lestaurtinib' of Supplementary Table 1),run:Lestaurtinib_03260_R2,Plate:MR033; n = 1
# [2] = system: PRKAA1; conditions: read-out: apparent Kd, n = 1
# [3] = system: PRKAG1; conditions: read-out: apparent Kd, n = 1
# [4] = system: PRKD1; conditions: read-out: apparent Kd, n = 1
# [5] = compound concentrations:100 nM and 1000 nM (sheet 'Lestaurtinib' of Supplementary Table 1),run:Lestaurtinib_02339_R2,Plate:MR001
# [6] = compound concentrations:100 nM and 1000 nM (sheet 'Lestaurtinib' of Supplementary Table 1),run:Lestaurtinib_02339_R3,Plate:MR001
# [7] = compound concentrations:100 nM and 1000 nM (sheet 'Lestaurtinib' of Supplementary Table 1),run:Lestaurtinib_02367_R3,Plate:MR003
# [8] = compound concentrations:100 nM and 1000 nM (sheet 'Lestaurtinib' of Supplementary Table 1),run:Lestaurtinib_02381_R1,Plate:MR004
# [9] = compound concentrations:100 nM and 1000 nM (sheet 'Lestaurtinib' of Supplementary Table 1),run:Lestaurtinib_02381_R3,Plate:MR004
# [10] = compound concentrations:100 nM and 1000 nM (sheet 'Lestaurtinib' of Supplementary Table 1),run:Lestaurtinib_02422_R1,Plate:MR006
# [11] = compound concentrations:100 nM and 1000 nM (sheet 'Lestaurtinib' of Supplementary Table 1),run:Lestaurtinib_02437_R3,Plate:MR007
# [12] = compound concentrations:100 nM and 1000 nM (sheet 'Lestaurtinib' of Supplementary Table 1),run:Lestaurtinib_02438_R3,Plate:MR008
# [13] = compound concentrations:100 nM and 1000 nM (sheet 'Lestaurtinib' of Supplementary Table 1),run:Lestaurtinib_02443_R3,Plate:MR009
# [14] = compound concentrations:100 nM and 1000 nM (sheet 'Lestaurtinib' of Supplementary Table 1),run:Lestaurtinib_02473_R2,Plate:MR010
# [15] = compound concentrations:100 nM and 1000 nM (sheet 'Lestaurtinib' of Supplementary Table 1),run:Lestaurtinib_02473_R3,Plate:MR010
# [16] = compound concentrations:100 nM and 1000 nM (sheet 'Lestaurtinib' of Supplementary Table 1),run:Lestaurtinib_02482_R2,Plate:MR011
# [17] = compound concentrations:100 nM and 1000 nM (sheet 'Lestaurtinib' of Supplementary Table 1),run:Lestaurtinib_02487_R1,Plate:MR012
# [18] = compound concentrations:100 nM and 1000 nM (sheet 'Lestaurtinib' of Supplementary Table 1),run:Lestaurtinib_02566_R3,Plate:MR014
# [19] = compound concentrations:100 nM and 1000 nM (sheet 'Lestaurtinib' of Supplementary Table 1),run:Lestaurtinib_02584_R2,Plate:MR017
# [20] = compound concentrations:100 nM and 1000 nM (sheet 'Lestaurtinib' of Supplementary Table 1),run:Lestaurtinib_02606_R2,Plate:MR019
# [21] = compound concentrations:100 nM and 1000 nM (sheet 'Lestaurtinib' of Supplementary Table 1),run:Lestaurtinib_02624_R3,Plate:MR020
# [22] = compound concentrations:100 nM and 1000 nM (sheet 'Lestaurtinib' of Supplementary Table 1),run:Lestaurtinib_02724_R3,Plate:MR021
# [23] = compound concentrations:100 nM and 1000 nM (sheet 'Lestaurtinib' of Supplementary Table 1),run:Lestaurtinib_02752_R3,Plate:MR025
# [24] = compound concentrations:100 nM and 1000 nM (sheet 'Lestaurtinib' of Supplementary Table 1),run:Lestaurtinib_02768_R3,Plate:MR028
# [25] = compound concentrations:100 nM and 1000 nM (sheet 'Lestaurtinib' of Supplementary Table 1),run:Lestaurtinib_02896_R3,Plate:MR030
# [26] = compound concentrations:100 nM and 1000 nM (sheet 'Lestaurtinib' of Supplementary Table 1),run:Lestaurtinib_02364_R3,Plate:MR002
# [27] = compound concentrations:100 nM and 1000 nM (sheet 'Lestaurtinib' of Supplementary Table 1),run:Lestaurtinib_02601_R1,Plate:MR018
substance,measurement,setting,value
Lestaurtinib,potency estimated from few doses,[1],1930 nM
same,potency estimated from few doses,[2]; [5],860 nM
same,potency estimated from few doses,[2]; [6],1330 nM
same,potency estimated from few doses,"[2]; compound concentrations:100 nM and 1000 nM (sheet 'Lestaurtinib' of Supplementary Table 1),run:Lestaurtinib_02364_R2,Plate:MR002",936 nM
same,potency estimated from few doses,[2]; [7],951 nM
same,potency estimated from few doses,[2]; [8],919 nM
same,potency estimated from few doses,"[2]; compound concentrations:100 nM and 1000 nM (sheet 'Lestaurtinib' of Supplementary Table 1),run:Lestaurtinib_02381_R2,Plate:MR004",900 nM
same,potency estimated from few doses,[2]; [9],952 nM
same,potency estimated from few doses,[2]; [10],741 nM
same,potency estimated from few doses,[2]; [11],79.1 nM
same,potency estimated from few doses,"[2]; compound concentrations:100 nM and 1000 nM (sheet 'Lestaurtinib' of Supplementary Table 1),run:Lestaurtinib_02438_R1,Plate:MR008",898 nM
same,potency estimated from few doses,[2]; [12],1600 nM
same,potency estimated from few doses,[2]; [13],762 nM
same,potency estimated from few doses,[2]; [14],944 nM
same,potency estimated from few doses,[2]; [15],74.3 nM
same,potency estimated from few doses,"[2]; compound concentrations:100 nM and 1000 nM (sheet 'Lestaurtinib' of Supplementary Table 1),run:Lestaurtinib_02482_R1,Plate:MR011",1130 nM
same,potency estimated from few doses,[2]; [16],1490 nM
same,potency estimated from few doses,[2]; [17],253 nM
same,potency estimated from few doses,"[2]; compound concentrations:100 nM and 1000 nM (sheet 'Lestaurtinib' of Supplementary Table 1),run:Lestaurtinib_02487_R3,Plate:MR012",737 nM
same,potency estimated from few doses,[2]; [18],1310 nM
same,potency estimated from few doses,"[2]; compound concentrations:100 nM and 1000 nM (sheet 'Lestaurtinib' of Supplementary Table 1),run:Lestaurtinib_02572_R1,Plate:MR015",904 nM
same,potency estimated from few doses,[2]; [19],1310 nM
same,potency estimated from few doses,[2]; [20],1490 nM
same,potency estimated from few doses,[2]; [21],1310 nM
same,potency estimated from few doses,[2]; [22],883 nM
same,potency estimated from few doses,"[2]; compound concentrations:100 nM and 1000 nM (sheet 'Lestaurtinib' of Supplementary Table 1),run:Lestaurtinib_02748_R1,Plate:MR024",858 nM
same,potency estimated from few doses,"[2]; compound concentrations:100 nM and 1000 nM (sheet 'Lestaurtinib' of Supplementary Table 1),run:Lestaurtinib_02748_R2,Plate:MR024",956 nM
same,potency estimated from few doses,"[2]; compound concentrations:100 nM and 1000 nM (sheet 'Lestaurtinib' of Supplementary Table 1),run:Lestaurtinib_02752_R1,Plate:MR025",1360 nM
same,potency estimated from few doses,[2]; [23],1210 nM
same,potency estimated from few doses,"[2]; compound concentrations:100 nM and 1000 nM (sheet 'Lestaurtinib' of Supplementary Table 1),run:Lestaurtinib_02766_R1,Plate:MR027",1580 nM
same,potency estimated from few doses,"[2]; compound concentrations:100 nM and 1000 nM (sheet 'Lestaurtinib' of Supplementary Table 1),run:Lestaurtinib_02766_R3,Plate:MR027",1320 nM
same,potency estimated from few doses,"[2]; compound concentrations:100 nM and 1000 nM (sheet 'Lestaurtinib' of Supplementary Table 1),run:Lestaurtinib_02768_R1,Plate:MR028",932 nM
same,potency estimated from few doses,[2]; [24],921 nM
same,potency estimated from few doses,"[2]; compound concentrations:100 nM and 1000 nM (sheet 'Lestaurtinib' of Supplementary Table 1),run:Lestaurtinib_02896_R1,Plate:MR030",784 nM
same,potency estimated from few doses,"[2]; compound concentrations:100 nM and 1000 nM (sheet 'Lestaurtinib' of Supplementary Table 1),run:Lestaurtinib_02896_R2,Plate:MR030",1130 nM
same,potency estimated from few doses,[2]; [25],931 nM
same,potency estimated from few doses,"[2]; compound concentrations:100 nM and 1000 nM (sheet 'Lestaurtinib' of Supplementary Table 1),run:Lestaurtinib_03172_R1,Plate:MR031",1570 nM
same,potency estimated from few doses,"[2]; compound concentrations:100 nM and 1000 nM (sheet 'Lestaurtinib' of Supplementary Table 1),run:Lestaurtinib_03172_R2,Plate:MR031",1330 nM
same,potency estimated from few doses,[3]; [5],584 nM
same,potency estimated from few doses,[3]; [6],531 nM
same,potency estimated from few doses,[3]; [26],1000 nM
same,potency estimated from few doses,[3]; [7],887 nM
same,potency estimated from few doses,[3]; [8],712 nM
same,potency estimated from few doses,[3]; [9],611 nM
same,potency estimated from few doses,"[3]; compound concentrations:100 nM and 1000 nM (sheet 'Lestaurtinib' of Supplementary Table 1),run:Lestaurtinib_02407_R1,Plate:MR005",924 nM
same,potency estimated from few doses,"[3]; compound concentrations:100 nM and 1000 nM (sheet 'Lestaurtinib' of Supplementary Table 1),run:Lestaurtinib_02407_R2,Plate:MR005",928 nM
same,potency estimated from few doses,"[3]; compound concentrations:100 nM and 1000 nM (sheet 'Lestaurtinib' of Supplementary Table 1),run:Lestaurtinib_02407_R3,Plate:MR005",1150 nM
same,potency estimated from few doses,[3]; [10],131 nM
same,potency estimated from few doses,"[3]; compound concentrations:100 nM and 1000 nM (sheet 'Lestaurtinib' of Supplementary Table 1),run:Lestaurtinib_02437_R2,Plate:MR007",1340 nM
same,potency estimated from few doses,[3]; [11],83.7 nM
same,potency estimated from few doses,[3]; [12],1600 nM
same,potency estimated from few doses,[3]; [13],935 nM
same,potency estimated from few doses,[3]; [14],859 nM
same,potency estimated from few doses,[3]; [15],835 nM
same,potency estimated from few doses,[3]; [16],1580 nM
same,potency estimated from few doses,[3]; [17],365 nM
same,potency estimated from few doses,[3]; [18],79.5 nM
same,potency estimated from few doses,"[3]; compound concentrations:100 nM and 1000 nM (sheet 'Lestaurtinib' of Supplementary Table 1),run:Lestaurtinib_02584_R1,Plate:MR017",798 nM
same,potency estimated from few doses,[3]; [19],936 nM
same,potency estimated from few doses,[3]; [27],963 nM
same,potency estimated from few doses,[3]; [20],1240 nM
same,potency estimated from few doses,"[3]; compound concentrations:100 nM and 1000 nM (sheet 'Lestaurtinib' of Supplementary Table 1),run:Lestaurtinib_02624_R2,Plate:MR020",876 nM
same,potency estimated from few doses,[3]; [21],1320 nM
same,potency estimated from few doses,"[3]; compound concentrations:100 nM and 1000 nM (sheet 'Lestaurtinib' of Supplementary Table 1),run:Lestaurtinib_02748_R3,Plate:MR024",1790 nM
same,potency estimated from few doses,"[3]; compound concentrations:100 nM and 1000 nM (sheet 'Lestaurtinib' of Supplementary Table 1),run:Lestaurtinib_02752_R2,Plate:MR025",818 nM
same,potency estimated from few doses,[3]; [23],954 nM
same,potency estimated from few doses,"[3]; compound concentrations:100 nM and 1000 nM (sheet 'Lestaurtinib' of Supplementary Table 1),run:Lestaurtinib_02768_R2,Plate:MR028",1540 nM
same,potency estimated from few doses,[3]; [24],852 nM
same,potency estimated from few doses,"[3]; compound concentrations:100 nM and 1000 nM (sheet 'Lestaurtinib' of Supplementary Table 1),run:Lestaurtinib_02795_R2,Plate:MR022",1330 nM
same,potency estimated from few doses,"[3]; compound concentrations:100 nM and 1000 nM (sheet 'Lestaurtinib' of Supplementary Table 1),run:Lestaurtinib_02802_R1,Plate:MR029",1150 nM
same,potency estimated from few doses,"[3]; compound concentrations:100 nM and 1000 nM (sheet 'Lestaurtinib' of Supplementary Table 1),run:Lestaurtinib_02802_R2,Plate:MR029",1430 nM
same,potency estimated from few doses,[3]; [25],700 nM
same,potency estimated from few doses,"[3]; compound concentrations:100 nM and 1000 nM (sheet 'Lestaurtinib' of Supplementary Table 1),run:Lestaurtinib_03252_R1,Plate:MR032",744 nM
same,potency estimated from few doses,"[3]; compound concentrations:100 nM and 1000 nM (sheet 'Lestaurtinib' of Supplementary Table 1),run:Lestaurtinib_03260_R1,Plate:MR033",860 nM
same,potency estimated from few doses,"[3]; compound concentrations:100 nM and 1000 nM (sheet 'Lestaurtinib' of Supplementary Table 1),run:Lestaurtinib_03260_R2,Plate:MR033",760 nM
same,potency estimated from few doses,[4]; [26],131 nM
same,potency estimated from few doses,"[4]; compound concentrations:100 nM and 1000 nM (sheet 'Lestaurtinib' of Supplementary Table 1),run:Lestaurtinib_02443_R2,Plate:MR009",226 nM
same,potency estimated from few doses,[4]; [13],271 nM
same,potency estimated from few doses,"[4]; compound concentrations:100 nM and 1000 nM (sheet 'Lestaurtinib' of Supplementary Table 1),run:Lestaurtinib_02473_R1,Plate:MR010",248 nM
same,potency estimated from few doses,[4]; [14],235 nM
same,potency estimated from few doses,"[4]; compound concentrations:100 nM and 1000 nM (sheet 'Lestaurtinib' of Supplementary Table 1),run:Lestaurtinib_02496_R2,Plate:MR013",47.1 nM
same,potency estimated from few doses,"[4]; compound concentrations:100 nM and 1000 nM (sheet 'Lestaurtinib' of Supplementary Table 1),run:Lestaurtinib_02566_R1,Plate:MR014",253 nM
same,potency estimated from few doses,[4]; [19],206 nM
same,potency estimated from few doses,"[4]; compound concentrations:100 nM and 1000 nM (sheet 'Lestaurtinib' of Supplementary Table 1),run:Lestaurtinib_02584_R3,Plate:MR017",278 nM
same,potency estimated from few doses,[4]; [27],99.8 nM
same,potency estimated from few doses,"[4]; compound concentrations:100 nM and 1000 nM (sheet 'Lestaurtinib' of Supplementary Table 1),run:Lestaurtinib_02606_R1,Plate:MR019",131 nM
same,potency estimated from few doses,"[4]; compound concentrations:100 nM and 1000 nM (sheet 'Lestaurtinib' of Supplementary Table 1),run:Lestaurtinib_02606_R3,Plate:MR019",135 nM
same,potency estimated from few doses,[4]; [22],41.4 nM
